# Results reported in the supplement of paper PMC3342239.
# Counter-ions that a name gives are not always drawn.
# Tested on: Saccharomyces cerevisiae
# Assay: fraction of cells in G1 phase (DNA content, flow cytometry); higher = more cells with unreplicated DNA (G1 delay)
# Conditions: temperature: 30 C; YPD; JTY2953 pdr5 snq2 (sensitized); drug added to: cultures diluted from stationary phase; 6-7 h
# Summary of the method: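 Yeast (S. cerevisiae) in YPD at 30°C was treated with library drugs, and cells were then fixed in ethanol, stained with SYTOX Green and counted by flow cytometry over 10,000 events. Sensitized JTY2953 diluted 1∶200 from an overnight culture got a final 20 µg/ml and was fixed 6–7 h later; other runs dosed dividing JTY2953 (fixed at 6 h) or BY4741 (fixed at 4.33 h). G1 fraction means the Dean-Jett-Fox G1 peak area relative to the G1 and G2/M areas together.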
row,Structure (SMILES),fraction of cells in G1 phase
1,CN(C)CCc1c[nH]c2ccc(C[C@H]3COC(=O)N3)cc12 [zolmitriptan] (65.9179 µM),0.474
2,CN1CCC(=C2c3ccccc3CC(=O)c3sccc32)CC1 [Ketotifen fumarate] (64.6343 µM),0.496
3,Nc1c(Br)cc(Br)cc1CN[C@H]1CC[C@H](O)CC1 [Ambroxol] (52.8948 µM),0.529
4,CCn1cc(C(=O)O)c(=O)c2cc(F)c(N3CCNC(C)C3)c(F)c21 (stereo unspecified) [Lomefloxacin HCl] (56.9223 µM),0.489
5,CN(C)/N=N/c1[nH]cnc1C(N)=O [Dacarbazine] (109.778 µM),0.47
6,COc1cc2nc(N(C)CCCNC(=O)C3CCCO3)nc(N)c2cc1OC (stereo unspecified) [Alfuzosin] (51.3611 µM),0.523
